In PubChem BioAssay (NCATS):
Records with an inconclusive call do not appear. A call without a number means that no potency is given here. A number with no mark means an inactive call. Calls of active or inactive are those of the source. Calls come from the whole dose curve; as a rule, active = well fitted cell-killing curve with a large enough effect; inconclusive = small, poorly fitted or top-dose-only effect, or effect the other way; inactive = flat fitted curve, though single readings scatter.

tested on: PA-1; experiment: Primary qHTS to identify gynecologic anti-cancer compounds using libraries of approved drugs and bioactive compounds (AID 1345084); settings: Gynecologic cancer cell panel viability, ATPlite luminescence, 48 h; series mostly up to 57.5 µM; note: nearly all actives have a fitted effect of over 55% in size
How it was run: (§1)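 Cytotoxicity screen measuring ATP content by luciferase luminescence. Each compound is applied at five concentrations for 48 h at 37 C with 5% CO2.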

SMILES	Potency
CCN(CC)Cc1ccc(C(=O)N(CCc2ccccc2OC)[C@@H]2CCNC2)cc1	inactive
O=C1OCc2cc3cccc(O[C@@H]4O[C@H](CO)[C@@H](O)[C@H](O)[C@H]4O)c3c(O)c21	inactive
O=C(C(c1ccccc1)c1ccccc1)N1CCN(CC(O)COc2cccc3ncccc23)CC1 (stereo not drawn)	inactive
CC(C)CNCc1ccc(-c2ccccc2S(=O)(=O)N2CCCC2)cc1	inactive
N[C@H]1Cc2ccccc2N(O)C1=O	inactive
C/C=C/C=C/C(O)=C1\C(=O)[C@]2(C)C3C(C(=O)CC/C=C/C)=C(O)C4(C)C1[C@]1(C)O[C@@]4(O)[C@@]3(C)O[C@@]12O	inactive
CCC(C)/C=C(C)/C=C/c1cc2c(cn1)C(=O)C(C)(OC(C)=O)C(O)=C2Cl (stereo not drawn)	inactive

tested on: SKOV3; experiment: as above; settings: Gynecologic cancer cell panel viability, ATPlite luminescence, 48 h; series mostly up to 57.5 µM
How it was run: as §1

SMILES	Potency	activity change, negative = cytotoxicity
C/C=C(\C)C(=O)O[C@H]1[C@@H](O[C@]2(COC(=O)CC(C)C)O[C@H](COC(=O)C(C)CC)[C@@H](OC(C)=O)[C@@H]2O)O[C@H](COC(C)=O)[C@@H](O)[C@@H]1O (stereo partly drawn)	inactive	–
C=C(C(=O)O)C1CC2=C(C)CCCC2(C)C[C@@H]1O (stereo partly drawn)	inactive	–
O=C(NCc1ccc(F)cc1)C(=O)c1c[nH]c2ccccc12	inactive	–
C/C(=C\C=C\C(C)C1CCC2(C)C3CCC4C(C)(C)C(=O)CCC45CC35CCC12C)C(=O)O (stereo not drawn)	inactive	–
CC(=O)O[C@@H]1[C@@H](OC(=O)/C=C/c2ccccc2)[C@@H](OC(C)=O)[C@H](O[C@H]2[C@@H]3C=CO[C@@H](O[C@@H]4O[C@H](CO)[C@@H](O)[C@H](O)[C@H]4O)[C@@H]3[C@@]3(CO)O[C@@H]23)O[C@H]1C	inactive	–
CCN(CC)Cc1ccc(C(=O)N(CCc2ccccc2OC)[C@@H]2CCNC2)cc1	inactive	–
O=C1OCc2cc3cccc(O[C@@H]4O[C@H](CO)[C@@H](O)[C@H](O)[C@H]4O)c3c(O)c21	inactive	–
O=C(C(c1ccccc1)c1ccccc1)N1CCN(CC(O)COc2cccc3ncccc23)CC1 (stereo not drawn)	inactive	–
CC(C)c1cc2c(c(O)c1O)[C@@]13CCCC(C)(C)[C@@H]1[C@H](OC3=O)C2=O	inactive	–
CC(C)CNCc1ccc(-c2ccccc2S(=O)(=O)N2CCCC2)cc1	inactive	–
Nc1nc2c(c(N3CCNCC3)n1)CCC1=C2[C@@H]2CCCC[C@@H]2O1	inactive	–
CC1(C)CC[C@]2(C(=O)O)CC[C@]3(C)C(=CCC4[C@@]5(C)CC[C@H](O[C@@H]6O[C@H](C(=O)O)[C@@H](O[C@@H]7OC[C@@H](O)[C@H](O)[C@H]7O)[C@H](O)[C@H]6O)C(C)(C)C5CC[C@]43C)C2C1O (stereo partly drawn)	inactive	–
N[C@H]1Cc2ccccc2N(O)C1=O	inactive	–
CC(C)(C)NS(=O)(=O)c1cncc(-c2cc(F)c3nc(N)nn3c2)c1	inactive	–
C/C=C/C=C/C(O)=C1\C(O)=C(C)C(=O)[C@@]2(C)OC(=O)[C@@](C)(NC(=O)/C=C/C(=O)O)[C@@H]12	inactive	–
C[C@@H]1CCC2C(C)(C)[C@H](O)CC[C@]2(C)[C@@]12Cc1c(O)cc3c(c1O2)CN([C@@H](CCC(=O)O)C(=O)O)C3=O (stereo partly drawn)	inactive	–

SMILES	Potency	activity change, negative = cytotoxicity
C/C=C/C=C/C(O)=C1\C(=O)[C@]2(C)C3C(C(=O)CC/C=C/C)=C(O)C4(C)C1[C@]1(C)O[C@@]4(O)[C@@]3(C)O[C@@]12O	inactive	–
C[C@@H]1O[C@@H](O[C@H]2[C@H](OC(=O)[C@]34CCC(C)(C)C[C@H]3C3=CCC5[C@@]6(C)C[C@H](O)[C@H](O[C@@H]7O[C@H](CO)[C@@H](O)[C@H](O)[C@H]7O)[C@@](C)(CO)C6[C@H](O)C[C@@]5(C)[C@]3(C)CC4)OC[C@H](O)[C@@H]2O)[C@H](O)[C@H](O)[C@H]1O[C@@H]1OC[C@@H](O)[C@H](O[C@@H]2OC[C@](O)(CO)[C@H]2O)[C@H]1O (stereo partly drawn)	–	1.77% [at 6.55 µM]
C1CCC[C@H]2CCCN3CC[C@@H](CCCCCC[C@@H]4CCCN5CC[C@@H](CC1)O[C@@H]45)O[C@@H]23	–	0.0209% [at 0.155 µM]
Cc1[nH]c2ccccc2c1C1=C(NCCc2ccc(F)cc2)C(=O)N(C)C1=O	inactive	–
OC[C@H]1O[C@@H](O[C@H]2[C@H](OCCc3ccccc3)O[C@H](CO)[C@@H](O)[C@@H]2O)[C@H](O)[C@@H](O)[C@@H]1O	inactive	–
C=C1[C@@H]2CC[C@@H]3[C@@](CCC4C(C(=O)O)(C(=O)O)C[C@@H](O[C@@H]5O[C@H](CO)[C@@H](O)[C@H](O)[C@H]5OC(=O)CC(C)C)C[C@]43C)(C2)[C@H]1O (stereo partly drawn)	inactive	–
CC(=O)C1=C(C)N(c2cccc(C(F)(F)F)c2)C(=O)N[C@H]1c1ccc(C#N)nc1	–	12.1% [at 11.6 µM]
CC(CCC1(O)OC2CC3C4CCC5CC(O[C@@H]6O[C@H](CO)[C@@H](O)[C@H](O)[C@H]6O[C@@H]6O[C@@H](C)[C@H](O)[C@@H](O)[C@H]6O)C(O)CC5(C)C4CCC3(C)C2C1C)CO[C@@H]1O[C@H](CO)[C@@H](O)[C@H](O)[C@H]1O (stereo partly drawn)	–	3.64% [at 11.6 µM]
OCC1OC(Oc2cc(O)cc(/C=C/c3ccc(O)cc3)c2)C(O)C(O)C1O (stereo not drawn)	inactive	–
CCC(C)/C=C(C)/C=C/c1cc2c(cn1)C(=O)C(C)(OC(C)=O)C(O)=C2Cl (stereo not drawn)	inactive	–
CC1=CC(=O)CC(C)(C)[C@@]1(O)CC[C@@H](C)O[C@@H]1O[C@H](CO)[C@@H](O)[C@H](O)[C@H]1O	inactive	–
CC1(C)CCC[C@@]2(C)C1[C@H](OC(=O)/C=C/C=C/C(=O)O)C=C1COC(=O)[C@@]12O (stereo partly drawn)	inactive	–
O=C1NC2CCc3nc4ccccc4c(=O)n3C2=Nc2ccccc21 (stereo not drawn)	inactive	–
COc1cc2oc(-c3ccc(O)cc3O)cc2c(OC)c1CC=C(C)C	inactive	–
CC(=O)OC1C(O)CC2(C)C(CCC(C)C23Cc2c(O)cc(CO)c(C=O)c2O3)C1(C)C (stereo not drawn)	inactive	–
